# The panel holds about 83,000 compounds, 20% with a hit somewhere; the sample as a whole holds those more often.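 Interpretation: 100, growth as untreated; towards 0, rising growth inhibition; 0, no net growth; 0 to -100, cell death. Compounds scoring below 10 were considered active.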 A number with no mark means an inactive call. Calls of active or inactive are those of the source.
# System: HL-60(TB) leukemia
# Experiment: NCI-60 one-dose screen, 48 h (100 = growth as untreated, 0 = no growth, -100 = all killed)
# Conditions: 10 µM unless noted
row,SMILES,growth
1,COc1ccc(C2CC(c3cccc(Nc4nc(Cl)nc5cc(OC)c(OC)cc45)c3)=Nc3c(N)nc(N)nc3N2)cc1 (stereo not given),47.4%
2,CC1(C)CC[C@]23CC[C@]4(C)[C@H](CC[C@@H]5[C@@]6(C)CC[C@H](NCO)C(C)(C)[C@@H]6CC[C@]54C)[C@H]2[C@H]1OC3,4.17% (active)
3,Oc1cccc2ccc(-c3nnc(SCc4ccc(O)c5ncccc45)n3-c3ccccc3)nc12,3.4% (active)
4,Nc1ncc(-c2ccc3ncnc(N4CCc5cc(F)c(Cl)cc54)c3c2)cc1CO,-23.4% (active)
5,CCc1cc(OC(=O)N2CCC(N3CCCCC3)CC2)ccc1Nc1cc(-c2ccc(-n3cccn3)cc2)[nH]n1,62.5%
6,N#Cc1c(-c2cccs2)cc(-c2cnccn2)nc1SCC(=O)N/N=C/c1ccc(Cl)cc1,110%
7,NNC(=O)c1sc2nc(-c3cnccn3)cc(-c3cccs3)c2c1N,105%
8,O=C(CCN1C(=O)/C(=C/c2ccccc2)SC1=S)N1CCOCC1,89.3%
9,CCOP(=O)(OCC)OC[C@]12CC[C@@H](C)[C@H](C)C1C1=CC[C@@H]3[C@@]4(C)CCCNC(C)(C)[C@@H]4CC[C@@]3(C)[C@]1(C)CC2 (stereo not given in full),-67.7% (active)
10,NC(N)=Nc1ccc(Oc2cccc(NC(N)=Nc3ccc(I)cc3F)c2)cc1,67.4%
11,N#Cc1cccc(CN2CCc3ncn(Cc4ccc(Cl)cc4)c(=O)c3C2)c1,13.5%
12,O=C(NNc1nc2cc(F)ccc2n2c(CN3CCC(O)C3)ccc12)c1cnccn1 (stereo not given),-14.8% (active)
13,O=C(/C=C/c1cc(Cl)ccc1Cl)Nc1ncc(Cc2ccc(Cl)cc2)s1,-7.21% (active)
14,CNC(=O)c1cc(-c2ccc(NC(=S)Nc3cc(C(F)(F)F)cc(C(F)(F)F)c3)cc2)nc2cccnc12,121%
15,O=C(N/N=C/c1ccc(Cl)s1)c1[nH]c2ccc(Br)cc2c1-c1ccccc1,-44.1% (active)
16,CCNC(=O)N1CCc2cc(OC)c(OCCc3ccc(OC)nc3)cc2C1c1ccc(OC)cc1C (stereo not given),11.5%
17,C#Cc1nc(C(C)=O)cs1,100%
18,C[C@H]1c2[nH]c3ccccc3c2C[C@H]2C(=O)N(CCCCCCC(=O)NO)CC(=O)N21,108%
19,NS(=O)(=O)c1ccc(Nc2nc(N/N=C/c3ccc([N+](=O)[O-])cc3)nc(Nc3ccccc3)n2)cc1,35%
20,C#Cc1nc(/C=C/C(=O)c2nccn2C)cs1,-40.3% (active)

row,SMILES,growth
1,C#Cc1nc(/C=C\CCCCCCC(=O)NO)cs1,-53.8% (active)
2,CCN1C(=O)N(CC)C2SC(N/N=C/c3ccccc3)=NC21 (stereo not given),4% (active)
3,CCCC(=O)NC(c1cccnc1)c1cc(C(C)=O)c2cccnc2c1O (stereo not given),24.9%
4,CCn1c(SCC(=O)Nc2cccc(C(=O)/C=C/c3ccc(Br)cc3)c2)nc2ccccc2c1=O,84.7%
5,NC(=O)C(=Cc1ccc(Cl)cc1)C(N)=O,26.6%
6,Cc1cc(Cl)cc(NS(=O)(=O)c2ccc(-c3cnc(C4CC4)o3)cc2)c1,-4.23% (active)
7,COc1ccc([C@H]2c3[nH]c4ccccc4c3C[C@@H]3C(=O)N(C4CCN(Cc5ccccc5)CC4)CC(=O)N23)c(OC)c1,50.7%
8,Oc1[nH]c2ccc(Cl)cc2c1N=Nc1nc(N=Nc2c(O)[nH]c3ccc(Cl)cc23)nc(N2CCOCC2)n1,72.2%
9,O=[N+]([O-])c1cc(/C=N/Nc2nc(N/N=C/c3ccc(Cl)c([N+](=O)[O-])c3)nc(N3CCCCC3)n2)ccc1Cl,41.9%
10,CN1CCN(c2ccc(Nc3nc(NCCCNS(=O)(=O)c4cccc5ccccc45)c4sccc4n3)cc2)CC1,-45.2% (active)
11,O=C(N/N=C/c1cccs1)c1[nH]c2ccc(Br)cc2c1-c1ccccc1,-48.3% (active)
12,C/C(=N\NC(=S)Nc1ccc(Br)cc1)c1cc2ccccc2oc1=O,1.53% (active)
13,CCOC(=O)c1c(NC(=O)c2cccc(C(F)(F)F)c2)sc2c1CCC(=O)C2,37.7%
14,O=[N+]([O-])c1ccc(-c2nnc(SCc3ccc(O)c4ncccc34)o2)cc1,13.7%
15,CCCc1[nH]c(-c2cc(N)ccc2Cl)c2c1C(=O)CCCC2,92.4%
16,CNC(=O)c1cc(N2CCc3cc(NC(=O)Nc4ccc(N5CCOCC5)c(C(F)(F)F)c4)ccc32)ccn1,13%
17,CCOC(=O)c1c(Nc2ccccc2)nn2c(N)c(C#N)c(-c3ccc(F)cc3)nc12,72.6%
18,COc1cc2cc(Oc3ccc(NC(=O)Nc4cc(C(F)(F)F)cc(C(F)(F)F)c4)cc3)c(C)nc2cc1OCCN(C)C,109%
19,O=c1[nH]c2ccccc2cc1CSc1ccccc1Nc1nccc(-c2ccc(Cl)cc2)n1,102%
20,O=C(NCCCNc1cc(-c2cn(-c3ccccc3)nc2-c2cccc(O)c2)ccn1)Nc1cccc(C(F)(F)F)c1,24.7%
